Screening data: PubChem BioAssay, Sanford-Burnham Center for Chemical Genomics
A selection: hits, their analogues and other compounds. The true share with any hit is near 4%.
TIM10 inh: TIM10 yeast growth inhibition; actives 1.4% (n = 330,000); S. cerevisiae TIM10 strain growth, BacTiter-Glo luminescence, 24 h; inhibition, % at 10 µM; AID 463195;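 active = inhibition of 40% or more at the single tested concentration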;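 note: wild-type TIM10 isogenic control strain grown at permissive 25 °C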
tim23-1 inh: inhibits growth of tim23-1 mutant yeast; S. cerevisiae tim23-1 growth, BacTiter-Glo luminescence, 24 h; inhibition, % at 20 µM; actives 1.3% (n = 330,000);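 active = growth inhibition of the mutant yeast at or above 50%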;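 note: temperature-sensitive mutant grown at 25 °C; plate controls were DMSO-treated mutant yeast for no effect and medium wells lacking yeast for full effect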
NLRP3 yeast inh: NALP3 inhibition in yeast; actives 0.39% (n = 330,000); inhibition, % at 10 µM; Yeast reconstituted NLRP3/ASC/caspase-1, beta-gal luminescence, 24 h;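 active = inhibition of 50% or more; inactive = inhibition below 50%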;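 note: plate controls were induced DMSO wells for no effect and uninduced yeast grown without galactose for full effect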
NALP1 yeast inh: NALP1 inhibition; S. cerevisiae NALP1/ASC/caspase-1 growth, X-gal OD620, 72 h; inhibition, % at 10 µM; actives 0.61% (n = 280,000); in the data active = inhibition mostly above about 24%, no sharp cut-off; inactive = mostly below about 32%
tim10-1 inh: tim10-1 yeast growth inhibition. S. cerevisiae tim10-1 ts strain growth, BacTiter-Glo, 24 h. inhibition, % at 20 µM. actives 2.2% (n = 330,000);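 active = inhibition of at least 40%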;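 note: mutant grown at 25 °C; 0% = DMSO wells with yeast and 100% = wells holding no yeast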
tim23-1 confirm: tim23-1 yeast growth inhibition, confirmed; shares compounds with tim23-1 inh; S. cerevisiae tim23-1 growth, BacTiter-Glo luminescence, 24 h; inhibition, % at 20 µM; actives 83% (n = 4,400); AID 463218;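 active = inhibition above about 39% in either of two replicate wells at 20 µM, limit read from the data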;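 note: temperature-sensitive tim23-1 mutant grown at 25 °C; 0% = DMSO wells with yeast and 100% = medium wells without yeast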
An asterisk follows results filed as active; x = no result given.

SMILES	TIM10 inh	tim23-1 inh	NLRP3 yeast inh	NALP1 yeast inh	tim10-1 inh	tim23-1 confirm
Cc1ccc(NC(=O)CSCC(=O)Nc2cc(Cl)ccc2N2CCOCC2)cc1	11	21	-14	x	10	x
CC(=O)c1ccc(S(=O)(=O)NCC(=O)Nc2nc3ccccc3[nH]2)cc1	0	15	8	x	3	x
CCC(OC(=O)CNS(=O)(=O)c1ccccc1)C(=O)c1ccccc1 (stereo not drawn)	10	13	7	11	0	x
COc1ccc(C(=O)N/N=C/c2c[nH]c3ccccc23)cc1	5	11	17	-9	-27	x
COc1ccc(N2CCN(C3CCCN(S(=O)(=O)c4ccc(C)cc4C)C3)CC2)cc1 (stereo not drawn)	-31	12	14	-2	-2	x
CCOC(=O)N/N=C/c1ccc(N(CC)CC)cc1O	37	60*	41	47	36	72*
COC(=O)c1sc(NC(=S)NNC(=O)c2c(Br)c(C)nn2C)c(C(=O)OC)c1C	23	39	15	4	22	x
O=C(C#Cc1ccccc1)Nc1cccc(F)c1	39	54*	44	x	7	52*
O=C(O)c1ccc(/C=C2\SC(=S)N(NC(=O)c3ccccc3)C2=O)cc1	-11	5	0	-2	3	x
N/C(=N\OC(=O)c1ccco1)c1cccnc1	-7	8	24	-4	-8	x
CCCCCOCC1CC(C/C(C)=N/NC(N)=S)C(=O)O1 (stereo not drawn)	6	7	2	20	12	x
COc1ccc(-c2ccnc3c(Br)c(C)nn23)cc1	13	50*	25	x	32	53*
Cc1cc(C(=O)CCl)c(C)n1CCc1ccc(Cl)cc1	0	55*	-97	-8	4	53*
CC1=C(C#N)C(NC(=O)c2cccc(Cl)c2)(C(F)(F)F)C(=O)N1 (stereo not drawn)	-11	-2	6	24	-2	x
O=C(Cn1ncc(Cl)c(Cl)c1=O)c1ccc2c(c1)OCCO2	-27	58*	46	x	-34	31
CCN(CC)C(=O)c1[nH]cnc1C(=O)NCc1ccccc1	-2	2	5	x	26	x
COc1cc(OC)c(NC2c3ccccc3C(=O)N2c2cc(C)ccn2)cc1Cl (stereo not drawn)	12	52*	12	2	13	42*
COc1ccc(CC(=O)O/N=C(\N)Cc2ccc(OC)c(OC)c2)cc1	6	7	0	14	11	x
COc1cc2nc(C3CCC3)nc(N3CCN(c4ccccc4OC)CC3)c2cc1OC	39	53*	23	40	30	44*
C[C@@]12C(=O)Nc3cc(F)c(F)cc3C(=O)N1[C@H]1c3cc(Cl)ccc3OC[C@@H]1[C@@H]2c1ccccc1	23	51*	9	x	22	44*
CCOC(=O)c1c(Nc2ccccc2OCCOC)n[nH]c1C	12	26	-4	-22	14	x
COCCn1c(=S)[nH]c2cc(C(=O)N(CCO)Cc3ccccc3)ccc2c1=O	2	5	8	-29	-1	x
CCOc1cc(/C=C2\COc3ccccc3C2=O)ccc1OCC(=O)N(C)C	34	54*	-5	23	30	53*
Cc1ccc(C(=O)/C=C/C(=O)c2ccc(C)cc2)cc1	36	58*	26	-8	32	-72
Nc1cc(S(=O)(=O)N2CCCCC2)ccc1Oc1ccc(Cl)cc1	0	21	-7	3	23	x
SMILES	TIM10 inh	tim23-1 inh	NLRP3 yeast inh	NALP1 yeast inh	tim10-1 inh	tim23-1 confirm
COc1ccc(-c2sc3ccccc3c2-c2ccc(OCCN(C)C)cc2)cc1	-11	3	30	x	14	x
NC(=O)c1nnn(-c2nonc2N)c1-c1ccc([N+](=O)[O-])cc1	0	0	4	6	9	x
CCOC(=O)c1ccc2nc(NC(=O)c3cccs3)sc2c1	12	21	10	-2	24	x
CCOc1ccc(S(=O)(=O)N(CC(=O)NCc2cccnc2)c2ccc(F)cc2)cc1	-4	1	21	9	-1	x
Cc1cc(C)cc(OCC(=O)N/N=C/c2ccc([N+](=O)[O-])o2)c1	33	52*	21	-1	33	38
Cc1c([N+](=O)[O-])cnc(Sc2ccccc2)c1[N+](=O)[O-]	-12	75*	15	x	27	73*
CCOc1ccc(C(Nc2cccnc2)c2cc(Cl)c3cccnc3c2O)cc1 (stereo not drawn)	12	56*	21	44*	39	69*
CC(C)N(CCCNC(=O)Cn1c(=O)c2cccn2c2ccccc21)Cc1ccccc1	-3	10	11	8	8	x
COc1ccc(CN2CCN(C(=O)c3cccc4ccccc34)CC2)cc1Br	4	50*	17	-87	-7	19
Oc1ccc(Cl)cc1CNCc1ccc(F)c(F)c1	12	53*	35	x	6	37
CCCC(=O)NC(c1cccs1)c1cc(Cl)c2cccnc2c1O (stereo not drawn)	-15	56*	20	13	15	69*
Cn1c(C(=O)NCCc2c[nH]c3ccccc23)cc2sccc21	24	57*	20	9	19	57*
CCc1ccc(OCC(=O)N2CCN(c3ccccn3)CC2)c(Br)c1	26	53*	26	6	37	38
COc1ccccc1/C=C/C(=O)OCC(=O)c1c(N)n(C)c(=O)n(C)c1=O	-8	95*	0	20	8	0
CCOC(=O)c1c(-c2ccccc2)csc1NC(=O)CCN1C(=O)c2ccccc2C1=O	-19	22	27	19	17	x
COc1ccc2nc(SCC(=O)N(C)CC(=O)Nc3ccc(F)cc3)[nH]c2c1	-1	8	16	x	-12	x
CC(/C=C1\SC(=S)N(NS(=O)(=O)c2ccccc2)C1=O)=C\c1ccccc1	3	41	-1	11	2	x
COc1ccccc1NC(=O)c1sc2nc(-c3ccco3)ccc2c1N	16	-12	16	8	15	x
Cc1c(C)c2ccc(OC3CCCCC3=O)cc2oc1=O (stereo not drawn)	-12	16	11	2	19	x
COc1ccc(NC(=O)CSc2nnc(NC(=O)C3CC3)s2)cc1OC	1	-1	1	-2	-6	x
